From PubChem BioAssay
PLK1 PBD inh = PLK1 (human) polo-box domain binding inhibition. Plk1 PBD binding of FITC phosphopeptide, fluorescence polarization. Potency, µM, without a hit: max response, negative = inhibition, usual class: inhibitors. 2.8% of 360,000 active. AID 720504; also: series mostly up to about 57 µM; % is scaled to controls: 0 for no effect and ±100 for the full control effect; nearly all actives have a fitted effect of over 65% in size
Mito fusion act = mitochondrial division inhibition or fusion activation; Potency, µM (titrated, usually from 46.1 µM), for the others: at the top dose growth rescue (activation), actives largely listed as activators; S. cerevisiae fusion-defective mutant growth rescue, CellTiterGlo 48 h; AID 485298; 0.23% of 320,000 active; also: % of control where 0% means no effect; nearly all actives have a fitted effect of over 45% in size
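S. cerevisiae fusion-defective temperature-sensitive mutants (e.g. fzo1-1, mgm1-5) grown 48 h at 37C in YPEG (ethanol/glycerol non-fermentable) medium with 23 nl compound per well; growth rescue read as CellTiterGlo luminescence.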
PKM2 activator = PKM2 (human) enzyme activation; P14618; purified PKM2, Kinase-Glo ATP luminescence, activation; response scale: 0% is enzyme alone, no compound; Potency, µM (titrated, usually from 57.5 µM), without a hit: top-dose activation, most hits filed as activators; 0.34% of 260,000 active; AID 1631; also: % is scaled to controls: 0 for no effect and ±100 for the full control effect; nearly all actives have a fitted effect of over 55% in size
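Purified hPK-M2 (>95% pure) converted ADP (0.1 mM final) to ATP with 0.5 mM PEP in 50 mM imidazole pH7.2, KCl, MgCl2, Tween 20, BSA; 1 h at room temperature. ATP detected by Kinase-Glo luminescence.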
VDR inh = inhibitors of human vitamin D receptor | P11473 | VDR-SRC2-3 peptide fluorescence polarization, 2 h | Potency, µM, for inactives: max response, negative = inhibition, actives largely listed as inhibitors | 0.93% of 400,000 active; also: % is scaled to controls: 0 for no effect and ±100 for the full control effect
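FP read-out; VDR + SRC2-3 coactivator peptide; 23 nl compound by pintool; 2 h RT incubation; reagents held at 4 deg C, protected from light.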
GCN5L2 inh = blocks human GCN5L2 histone acetyltransferase. Q92830. GCN5L2 HAT assay, ThioGlo1 CoA-SH fluorescence. Potency, µM (doses to about 58.9 µM), inactives show top-dose activity change, negative = inhibition, most hits filed as inhibitors. 0.21% of 390,000 active. AID 504327; also: % is scaled to controls: 0 for no effect and ±100 for the full control effect
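Fluorescence readout, Ex340nm/Em540nm: ThioGlo1 (50uM final) reacts with free CoA thiol released as 20nM GCN5L2 acetylates H3(1-25) peptide (75uM) using acetyl-CoA (70uM). Compound and enzyme sat 15 min beforehand; 20 min room-temperature reaction.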
GLS inh = blocks human kidney-isoform glutaminase activity | AID 624170 | O94925 | GLS enzymatic activity, qHTS titration | Potency, µM (doses to about 45.5 µM), for inactives: at the top dose activity change, negative = inhibition, hits mostly inhibitors | 0.21% of 410,000 active; also: % is scaled to controls: 0 for no effect and ±100 for the full control effect
Target sequence (O94925 whole entry, looked up, canonical isoform): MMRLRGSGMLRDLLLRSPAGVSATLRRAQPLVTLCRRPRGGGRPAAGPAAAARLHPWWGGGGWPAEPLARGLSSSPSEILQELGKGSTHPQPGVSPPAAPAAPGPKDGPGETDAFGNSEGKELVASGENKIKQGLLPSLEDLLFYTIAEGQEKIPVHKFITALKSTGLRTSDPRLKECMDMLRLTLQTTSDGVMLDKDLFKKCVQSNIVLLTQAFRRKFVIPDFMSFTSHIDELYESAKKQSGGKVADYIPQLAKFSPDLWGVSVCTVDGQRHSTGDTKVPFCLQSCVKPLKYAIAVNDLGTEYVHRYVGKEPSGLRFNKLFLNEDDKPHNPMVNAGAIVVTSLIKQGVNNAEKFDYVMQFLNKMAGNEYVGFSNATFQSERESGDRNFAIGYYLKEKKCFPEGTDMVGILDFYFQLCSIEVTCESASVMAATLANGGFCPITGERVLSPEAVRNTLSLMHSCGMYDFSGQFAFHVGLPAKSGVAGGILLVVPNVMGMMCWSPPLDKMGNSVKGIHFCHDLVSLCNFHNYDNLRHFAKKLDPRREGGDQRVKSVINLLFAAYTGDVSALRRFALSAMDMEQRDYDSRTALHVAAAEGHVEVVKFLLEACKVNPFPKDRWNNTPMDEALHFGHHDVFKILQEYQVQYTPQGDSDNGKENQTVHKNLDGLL
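Read-out is an Amplex red fluorescence increase coupled through glutamate oxidase and HRP, measured before and after 30 min room-temperature incubation. hKGA is in 45 mM KH2PO4 (pH 8.2) with 0.02% Tween-20; glutamine added as 1mM solution.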
* marks the source's active call; other numbers are inactive results. Most compounds without a hit are left out; they make up all but 3.4% or so of the library. Calls follow the shape of the dose curve; as a rule, active = well fitted curve in the direction sought with a large enough effect; inconclusive = small, poorly fitted or top-dose-only effect, or another doubt; inactive = no such curve, though single readings can be large; an effect the other way counts as inactive or inconclusive. Potency is read from the fitted curve at half-maximal effect.

How did O=S(=O)(c1ccc(F)cc1)N1CCN(c2nc(-c3cccs3)nc3cc(Cl)ccc23)CC1 do in these assays?
VDR inh: -20%

What do the screens show for `CCNC(=O)C1(C)CCN1CCC(=O)c1ccc(C)cc1` (stereo not given)?
PLK1 PBD inh: -16%; GLS inh: 3%

How did CNS(=O)(=O)c1ccc(NC(=S)Nc2ccc3c(c2)OCO3)cc1 do in these assays?
PLK1 PBD inh: 19µM*; Mito fusion act: -3%; PKM2 activator: -11%; VDR inh: -18%; GCN5L2 inh: -2%; GLS inh: inconclusive

What do the screens show for `CCOc1cc(C(c2c(C)[nH][nH]c2=O)c2c(C)[nH][nH]c2=O)cc(Br)c1OC`?
PLK1 PBD inh: inconclusive; Mito fusion act: -12%; VDR inh: -17%; GCN5L2 inh: -1%; GLS inh: inconclusive

Results for Cc1cccc(S(=O)(=O)c2cn(Cc3ccccc3)c3cc(N4CCCCC4C)c(F)cc3c2=O)c1 (stereo not given) ?
VDR inh: -2%; GCN5L2 inh: -7%; GLS inh: 4%

Results for CC(C)c1nc2sc3c(=O)[nH]c(=S)[nH]c3c2c2c1CCC2 ?
Mito fusion act: 13µM*; PKM2 activator: 4%; GCN5L2 inh: inconclusive

Results for O=C1CCCCCN1Cc1ccccc1 ?
PLK1 PBD inh: 30µM*; Mito fusion act: 2%; PKM2 activator: -7%; VDR inh: -16%; GCN5L2 inh: -27%; GLS inh: -18%

What do the screens show for `CCOc1cc(/C=C2\C(=N)N3N=C(S(=O)(=O)CC)SC3=NC2=O)ccc1OC(=O)c1ccco1`?
PLK1 PBD inh: inconclusive; Mito fusion act: -2%; VDR inh: 10%; GCN5L2 inh: -29%; GLS inh: 2%

How did CCC(C)c1ccc(O[C@@H]2O[C@H](CO)[C@@H](O)[C@H](O)[C@H]2NC(C)=O)cc1 (stereo not given in full) do in these assays?
VDR inh: 9%

What do the screens show for `O=C1CSC(=S)N1/N=C/c1ccc(O)c(O)c1O`?
PLK1 PBD inh: 0.95µM*; Mito fusion act: -2%; PKM2 activator: -29%; VDR inh: inconclusive; GCN5L2 inh: inconclusive; GLS inh: inconclusive

What do the screens show for `CC1(c2ccccc2)NC(=O)N(CC(=O)NCCC2=CCCCC2)C1=O` (stereo not given)?
PLK1 PBD inh: -23%; Mito fusion act: 0%; PKM2 activator: -5%; VDR inh: -15%; GCN5L2 inh: 28µM*; GLS inh: -20%

What do the screens show for `COc1cccc(C(C2C(=O)CC(C)(C)CC2=O)C2C(=O)CC(C)(C)CC2=O)c1`?
PLK1 PBD inh: inconclusive; Mito fusion act: 4%; VDR inh: inconclusive; GCN5L2 inh: -2%; GLS inh: 18%

What do the screens show for `Cc1ccc(Cl)cc1N1CCN(C(=O)C2CCN(S(=O)(=O)c3c(C)nn(C)c3C)CC2)CC1`?
PLK1 PBD inh: -2%; Mito fusion act: 3%; PKM2 activator: 1%; VDR inh: -6%; GCN5L2 inh: -9%; GLS inh: -2%

How did NCc1cn(Cc2ccccc2)nc1-c1ccccc1 do in these assays?
VDR inh: -9%

How did Cc1cn(CC2COC(C)(C)O2)c(=O)[nH]c1=O (stereo not given) do in these assays?
PLK1 PBD inh: 6µM*; Mito fusion act: -1%; PKM2 activator: 0%; VDR inh: -24%; GCN5L2 inh: -3%; GLS inh: inconclusive
